# An excerpt weighted towards active compounds, which were near 19% of everything screened.
# IL-1B inflam inh: inflammasome signaling inhibition, IL-1 beta readout; THP-1 LPS/ATP IL-1B secretion, AlphaLISA, 16 h; active compounds read low; 4.7% of 360,000 active; activity change, % at 57.5 µM; in the data active = activity change below about -50%; inconclusive = mostly about -30% to -49%
#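 Secreted IL-1B measured by AlphaLISA bead assay after 16 h compound exposure of THP-1 cells; compounds (final up to 57.5 uM) added 1 h before LPS (250 ng/mL) and ATP (1.25 mM) stimulation; lower signal means less secretion.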
# DT40 TDP1 no CPT: qHTS for Inhibitors of human tyrosyl-DNA phosphodiesterase 1 (TDP1): qHTS in cells in absence of CPT; DT40 Tdp1-/- hTDP1 cells, no CPT, ATP luminescence, 48 h; Potency, µM (top dose mostly 46.2 µM), for the others: top-dose activity change, negative = growth inhibition, usual class: inhibitors; 15% of 420,000 active; AID 686978, 2013; note: potency is the fitted concentration of half-maximal effect; nearly all actives have a fitted effect of over 55% in size
#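 A cellular qHTS used chicken DT40 cells lacking endogenous Tdp1 but carrying stably transfected human TDP1. Compounds were applied without camptothecin, and cell growth kinetics were judged by ATP-dependent luminescence after ≥48 hr.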
# HT1080NT lethal: kills 2HG-producing HT-1080-NT fibrosarcoma cells. HT-1080-NT fibrosarcoma viability, CellTiter-Glo ATP luminescence, 48 h. AID 686970. 1.6% of 360,000 active. Potency, µM (top dose mostly 46.1 µM), inactives show at the top dose activity, negative = less viability, most hits filed as cytotoxic;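 note: NT is the 2HG producing partner of a matched IDH1 knockdown line; potency is the fitted concentration of half-maximal effect; 0% = DMSO-treated cells and -100% = media-only wells without cells; nearly all actives have a fitted effect of over 55% in size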
#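 Read-out is CellTiter-Glo luminescence after 10 minutes at room temperature, following 48 hours' compound treatment of HT-1080-NT cells (750 cells/well, RPMI, 5% FBS, 37 degrees C).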
# HT1080 IDH1KD tx: kills HT-1080 cells with IDH1 knockdown | 2% of 360,000 active | Potency, µM (series often up to 46.1 µM), for inactives: at the highest dose activity, negative = toxicity, most hits filed as cytotoxic | AID 686971 | HT-1080 IDH1 knockdown viability, ATP luminescence, 48 h;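 note: potency is the fitted concentration of half-maximal effect; 0% = DMSO wells and -100% = cell-free medium wells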
#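 In this qHTS, HT-1080 cells depleted of IDH1 are exposed for 48 h at 37 °C to compound titrations. Toxicity is scored from CellTiter-Glo luminescence, with DMSO as full viability and medium alone as none.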
# TDP1 cell CPT: DT40-hTDP1 cell growth loss with CPT; 12% of 420,000 active; Potency, µM (titrated, usually from 46.2 µM), without a hit: at the top dose activity change, negative = growth inhibition, hits mostly inhibitors; chicken DT40 Tdp1-/-;hTDP1 cells + 20 nM CPT, ATP luminescence, 48 h; AID 686979; note: potency is the fitted concentration of half-maximal effect; nearly all actives have a fitted effect of over 55% in size
#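 Chicken DT40 Tdp1-/- cells stably complemented with human TDP1 were seeded at 400 cells/well in medium containing 20 nM camptothecin, exposed to pin-transferred compounds, and grown at 37 °C for at least 48 hr. Viability was read as ATP luminescence.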
# Numbers without * were called inactive; ? = inconclusive; / = no result shown. Unless noted, calls come from the whole dose curve; as a rule, active = well fitted curve in the direction sought with a large enough effect; inconclusive = small, poorly fitted or top-dose-only effect, or another doubt; inactive = no such curve, though single readings can be large; an effect the other way counts as inactive or inconclusive. Unless noted, % is set by controls: 0 for no effect and ±100 for the full control effect.
SMILES,IL-1B inflam inh,DT40 TDP1 no CPT,HT1080NT lethal,HT1080 IDH1KD tx,TDP1 cell CPT
O=C(NCC(c1ccco1)N1CCc2ccccc21)C(=O)Nc1ccc(F)cc1F (centres undefined),1.0,3.26µM*,?,?,4.11µM*
O=C(Nc1cnccn1)Nc1ccc(Cl)cc1Cl,-1.1,?,27.8%,-0.1%,-18.9%
CN(Cc1cccs1)C(=O)COc1cccc2c1OC(C)(C)C2,3.9,-27.7%,5.1%,12.1%,?
COc1ccc(-c2n[nH]c3c2CN(C(=O)c2ccc(OC)c(OC)c2)CC3)cc1,0.7,8.2µM*,-27.0%,20.6µM*,8.2µM*
Cc1ccc(-n2c3c(cc(C(=O)Nc4ccccc4C(N)=O)c2=O)C(=O)CC(C)(C)C3)cc1,/,-23.7%,/,/,-1.5%
CC(=O)OC1CC(O)C(C)(C)C2CC(OC(C)=O)[C@]3(C)C(CC[C@@]4(C)C(c5ccoc5)OC(=O)C5OC534)[C@]12C (some centres undefined),/,10.1%,/,/,4.6%
CS(=O)(=O)N(CC(=O)N1CCN(c2ccccc2)CC1)c1cc(C(F)(F)F)ccc1Cl,5.6,-26.1%,-1.5%,-0.4%,?
COc1ccc(OCC(=O)C2CC2)c(C#N)c1,2.0,-12.5%,-1.7%,-3.9%,-7.2%
Cc1ccc(-c2[nH]c3ccccc3c2SCCNC(=O)c2cc3ccccc3oc2=O)cc1,0.0,?,?,?,?
Cc1ccc(S(=O)(=O)c2cn(Cc3cccc(F)c3)c3cc(N4CCCC4)c(F)cc3c2=O)cc1,/,5.17µM*,/,/,4.61µM*
Cc1nc([N+](=O)[O-])cn1CC(=O)c1ccc2c(c1)OCCO2,/,-6.8%,/,/,-14.7%
COc1cccc(/C=C/c2cnc3ccccc3n2)c1OC,/,20µM*,/,/,?
Cc1nc(Nc2ncc(C(=O)Nc3c(C)cccc3Cl)s2)cc(N2CCN(CCO)CC2)n1,/,2.37µM*,/,/,2.11µM*
C[C@@H]1CN([C@@H](C)CO)C(=O)c2cc(NC(=O)C3CCCCC3)ccc2O[C@@H](C)CCCCO[C@H]1CN(C)S(=O)(=O)c1ccc(Cl)cc1,-12.6,?,0.6%,-11.4%,?
CC(=O)Oc1ccc(C(=O)Nc2ccc(C3(C#N)CCCC3)cc2)cc1,-59.4*,16.4µM*,-15.2%,?,16.4µM*
O=C(OCC#CCSc1nnc(-c2ccc([N+](=O)[O-])cc2)o1)c1cccs1,-7.3,?,-0.4%,0.2%,?
Cc1cccc(NC(=O)CSc2nnc(CNC(=O)c3c(F)cccc3Cl)o2)c1C,/,-23.1%,/,/,6.4%
Cc1cc(NCc2ccccc2)n2ncnc2n1,22.7,11.6µM*,2.3%,1.6%,?
CCOC(=O)c1nnn(CC(=O)Nc2cc(F)ccc2F)c1C(=O)OCC,-73.2*,-15.8%,13.7%,7.6%,-11.4%
O=C(N/N=C/c1ccc([N+](=O)[O-])o1)C(O)c1ccccc1 (centres undefined),-6.7,6.51µM*,?,-27.5%,8.2µM*
CCOC(=O)C1(Cc2cccc(Cl)c2)CCCN(C(=O)c2cc(C(C)C)nn2C)C1 (centres undefined),?,?,-3.3%,-6.5%,14.6µM*
CN(C)C(=O)c1ccc2c(c1[N+](=O)[O-])C(=O)c1ccccc1C2=O,-5.3,5.8µM*,-18.4%,-15.6%,2.91µM*
CCOC(=O)C1=C(C2=CCCCC2)c2ccc(OC)cc2N(S(=O)(=O)C(F)(F)F)C1C(=O)OCC (centres undefined),?,2.31µM*,-12.0%,-5.7%,5.8µM*
Cc1nc(CSc2ccc(Br)cc2)cs1,-1.9,3.6%,-0.6%,0.5%,17.9%
O=C(c1ccc(Cl)c(Cl)c1)N1CCC(=O)N([C@H](COCc2ccccc2)Cc2ccccc2)CC1,-13.0,18.4µM*,?,?,20.6µM*
CCc1cccc(C)c1Nc1c(-c2ccc(N3CCOCC3)cc2)nc2ncccn12,/,23.1µM*,/,/,23.1µM*
CCc1cccc(C)c1NC(=O)CCCSc1nc2ccccc2s1,9.9,16.4µM*,-12.2%,-12.5%,18.4µM*

# From PubChem
